# Data reported in PubChem BioAssay (NCATS).
# Records with an inconclusive call do not appear. Entries that show only a call come without a potency. A number with no mark means an inactive call. Activity calls are given as the source filed them. Calls come from the whole dose curve; as a rule, active = well fitted curve in the direction sought with a large enough effect; inconclusive = small, poorly fitted or top-dose-only effect, or another doubt; inactive = no such curve, though single readings can be large; an effect the other way counts as inactive or inconclusive.
# Experiments:
# [1] = system: Zika virus NS2B-NS3 protease; experiment: Primary screen GU AMC qHTS for Zika virus inhibitors (AID 1347154); note: nearly all actives have a fitted effect of over 70% in size
# In short: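 Unlinked Zika NS2B hydrophilic domain–NS3 protease complex at 25 nM in 10 mM Tris-HCl pH 8.0, 0.01% Tween 20, with an AMC peptide substrate. Fluorescence change (340/450 nm) over 15 min at room temperature, normalized to controls, fitted to 4-parameter Hill.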
# [2] = system: Zika virus NS2B-NS3 protease (unlinked complex); experiment: Primary screen GU Rhodamine qHTS for Zika virus inhibitors: Unlinked NS2B-NS3 protease assay (AID 1347159); note: nearly all actives have a fitted effect of over 60% in size; note: potency is the fitted concentration of half-maximal effect
# In short: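 Percent inhibition derives from the 15-min fluorescence change (ex 480, em 540 nm), normalized to no-enzyme and no-inhibitor wells. Reactions contained 25 nM NS2B-NS3 complex and 1.5 microM substrate in 10 mM Tris-HCl pH 8.0.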
# [3] = system: Zika virus NS2B-NS3 protease (linked construct); experiment: Primary screen NINDS Rhodamine qHTS for Zika virus inhibitors (AID 1347160); note: nearly all actives have a fitted effect of over 55% in size
# In short: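 In 10 mM Tris-HCl pH 8.0 containing 0.01% Tween 20, linked NS2B-NS3 protease (25 nM final) is exposed to test compounds for 15 min. Cleavage of 1.5 microM Rhodamine110 substrate is tracked by fluorescence over 15 min.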
# [4] = ZIKV-mCherry secondary qHTS for Zika virus inhibitors (AID 1347158); note: top concentration of the series differs between compounds
# In short: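 Vero cells, 5,000/well, plated overnight at 37 °C, then compound added and infected with recombinant ZIKV-mCherry at MOI 1 for 48-72 h. PFA-fixed, Hoechst nuclear stain, high-content imaging; cells with mCherry intensity above 450 RFU scored infected, reported as percent infection.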
# [5] = Confirmatory screen NINDS Rhodamine qHTS for Zika virus inhibitors (AID 1347161); note: nearly all actives have a fitted effect of over 60% in size; note: potency is the fitted concentration of half-maximal effect;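 for activity change, negative = inhibition: purified Zika NS2B-NS3 protease with linked NS2B cofactor domain and Rhodamine110 peptide substrate; series mostly up to about 110 µM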
# In short: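 qHTS dose-response: 25 nM linked protease, pH 8.0 Tris/Tween buffer, cpd titration, 15 min RT preinc, 1.5 microM Rhod110 peptide, 15 min reaction (~15% conversion), Ex480/Em540; 4-parameter Hill fit.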
# [6] = system: Zika virus NS2B-NS3 protease (linked); experiment: 384 well plate NINDS AMC confirmatory qHTS for Zika virus inhibitors (AID 1347163); note: potency is the fitted concentration of half-maximal effect; nearly all actives have a fitted effect of over 50% in size
# In short: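 Linked protease 5/30/60 nM final; cpds up to 1 mM final, ~15 min preinc. Substrate Ac-VKTGKR-AMC 30 microM final. RT, dark, 25 min; FI ex 355/em 460; normalized to no-enzyme/no-inhibitor ctrls.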
# [7] = system: Zika virus NS2B-NS3 protease (linked construct); experiment: 384 well plate NINDS Rhodamine confirmatory qHTS for Zika virus inhibitors (AID 1347164);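 note: fluorescence from protease cleavage of Ac-LKRR-rhodamine 110 substrate; nearly all actives have a fitted effect of over 65% in size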; note: potency is the fitted concentration of half-maximal effect; for activity change, negative = inhibition: top concentration of the series differs between compounds
# In short: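 Fluorescence at 485/538 nm was measured 25 minutes after adding 10 microM Ac-LKRR-Rd substrate, in the dark at room temperature. The protease (5, 30 or 60 nM final) had been preincubated ~15 minutes with compound; aprotinin as control.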
# [8] = Confirmatory screen GU Rhodamine qHTS for Zika virus inhibitors qHTS (AID 1347157); note: nearly all actives have a fitted effect of over 70% in size
# In short: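 Compounds, tested up to 114 microM, were incubated for 15 minutes with 25 nM unlinked NS2B-NS3 protease at pH 8.0. Cleavage of 1.5 microM Rhodamine110 substrate was then followed by fluorescence for 15 minutes.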
compound,measurement,setting,value
O=C(NCCCCN1CCOCC1)c1cc2ccccc2o1,Potency,[1],inactive
C#CCN(C)CC1=Cc2ccccc2Oc2ccccc21,Potency,[1],inactive
CCOC(=O)[C@@H](N)CCC(=O)N[C@@H](CSCc1ccccc1)C(=O)N[C@@H](C(=O)OCC)c1ccccc1,Potency,[1],inactive
COc1ccc(-c2cc(=O)c3c(O)cc(O[C@@H]4O[C@H](CO[C@@H]5O[C@@H](C)[C@H](O)[C@@H](O)[C@@H]5O)[C@@H](O)[C@H](O)[C@@H]4O)cc3o2)cc1O,Potency,[1],inactive
COc1cc(CNC(=O)CCCCC=CC(C)C)ccc1O,Potency,[1],inactive
Cc1ccc(C(=O)N(CCCN)[C@@H](c2oc3cc(Cl)ccc3c(=O)c2Cc2ccccc2)C(C)C)cc1,Potency,[1],inactive
CC(C)N(CCCNC(=O)Nc1ccc(C(C)(C)C)cc1)C[C@H]1O[C@@H](n2cc(Br)c3c(N)ncnc32)[C@H](O)[C@H]1O,Potency,[1],inactive
CC1(C)CC(=O)c2c(C(F)(F)F)nn(-c3ccc(C(N)=O)c(NC4CCC(O)CC4)c3)c2C1 (centres undefined),Potency,[1],inactive
same,Potency,[2],inactive
same,Potency,[3],inactive
COC(=O)Nc1ccc(-c2nc(N3CCOCC3)c3cnn(C4CCN(C(=O)OC)CC4)c3n2)cc1,Potency,[1],inactive
Cc1ccccc1-n1c(Cn2nc(-c3cccc(O)c3)c3c(N)ncnc32)nc2cccc(C)c2c1=O,Potency,[1],inactive
same,Potency,[2],inactive
same,Potency,[3],inactive
O=C(Nc1cccc(C(F)(F)F)c1)Nc1cc(S(=O)(=O)NC2CC2)ccc1-c1ccsc1,Potency,[1],inactive
same,Potency,[2],22.4 µM (active)
Cc1cccc2c1CC[C@H](CN1CCC(c3c(Cl)cccc3Cl)CC1)C[C@@H]2O,Potency,[1],inactive
same,Potency,[2],inactive
same,Potency,[3],inactive
COC(=O)N1CCN(Cc2cccc(NC(=O)Nc3ccc(C)nc3)c2F)CC1,Potency,[1],inactive
same,Potency,[2],inactive
same,Potency,[3],inactive
CC1=C(C(=O)Nc2cc3cn[nH]c3cc2F)C(c2ccc(C(F)(F)F)cc2)CC(=O)N1 (centres undefined),Potency,[1],inactive
same,Potency,[2],inactive
same,Potency,[3],inactive
C[C@@]1(c2cc(-c3cncnc3)c(F)cc2F)CCSC(N)=N1,Potency,[1],inactive
same,Potency,[2],inactive
same,Potency,[3],inactive
Nc1[nH]nc2nnc(-c3c(-c4ccccc4)nn4ccccc34)cc12,Potency,[1],inactive
same,Potency,[2],inactive
same,Potency,[3],inactive
CN[C@@H](C)[C@H]1[C@H](O)C[C@@]2(C)[C@@H]3CC[C@H]4C(C)(C)[C@@H](NC)CC[C@@]45C[C@@]35CC[C@]12C,Potency,[1],inactive
same,"activity change, negative = inhibition",[2],119% [at 19.1 µM]
same,outcome,[3],inactive [at 10.7 µM]
Nc1nc(Cl)nc2c1ncn2[C@@H]1O[C@H](CO)[C@@H](O)[C@H]1F,Potency,[1],inactive
CCOC(=O)N1CCN([N+]([O-])=NOc2cc(ON=[N+]([O-])N3CCN(C(=O)OCC)CC3)c([N+](=O)[O-])cc2[N+](=O)[O-])CC1,Potency,[1],inactive
CCn1c(-c2nonc2N)nc2cncc(CNC3CCNCC3)c21,Potency,[1],inactive
same,Potency,[2],inactive
same,Potency,[3],inactive
CC[C@@H]([C@H](C)O)n1ncn(-c2ccc(N3CCN(c4ccc(OCC5CO[C@@](Cn6cncn6)(c6ccc(F)cc6F)C5)cc4)CC3)cc2)c1=O (some centres undefined),Potency,[1],inactive
O=c1cc(-c2ccc(O)c(O)c2)oc2cc(O)cc(O)c12,Potency,[1],inactive
same,outcome,[4],inactive
same,Potency,[5],28.2 µM (active)
same,Potency,[6],70.8 µM (active)
same,Potency,[7],inactive
CC(=O)Nc1cccc(-n2c(=O)n(C3CC3)c(=O)c3c(Nc4ccc(I)cc4F)n(C)c(=O)c(C)c32)c1,Potency,[1],inactive
same,Potency,[2],inactive
same,Potency,[3],inactive
CCCCC[C@H](O)C=C[C@H]1[C@H](O)CC(=O)[C@H]1CC=CCCCC(=O)O,Potency,[1],inactive
NC1(C(=O)N[C@@H](CCO)c2ccc(Cl)cc2)CCN(c2ncnc3[nH]ccc23)CC1,Potency,[1],inactive
same,Potency,[2],inactive
same,Potency,[3],inactive
Nc1ccc(-c2ccc3ncc4ccc(=O)n(-c5cccc(C(F)(F)F)c5)c4c3c2)cn1,Potency,[1],inactive
same,Potency,[2],inactive
same,Potency,[3],inactive
CCN1CCN(c2ccc(Nc3cc(N(C)C(=O)Nc4c(Cl)c(OC)cc(OC)c4Cl)ncn3)cc2)CC1,Potency,[1],inactive
same,Potency,[2],inactive
same,Potency,[3],inactive
O=C(CO)N1CCC(c2[nH]nc(-c3ccc(Cl)cc3)c2-c2ccncn2)CC1,Potency,[1],inactive
same,Potency,[2],inactive
same,Potency,[3],inactive
CCc1cccc(CC)c1NC(=O)N1Cc2[nH]nc(NC(=O)c3ccc(N4CCN(C)CC4)cc3)c2C1,Potency,[1],inactive
same,Potency,[2],inactive
same,Potency,[3],inactive
CN(C)CCOc1cc(-c2cn[nH]c2)ccc1NC(=O)C1COc2ccccc2O1 (centres undefined),Potency,[1],inactive
same,Potency,[2],inactive
same,Potency,[3],inactive
C=CCc1cccc(C=NNC(=O)CN2CCN(Cc3ccccc3)CC2)c1O,Potency,[1],inactive
CC1(COc2ccc3c(c2)ncn3-c2ccc3cccc(N4CCC(N)CC4)c3n2)COC1,Potency,[1],inactive
same,Potency,[2],inactive
same,Potency,[3],inactive
CC1CCN(c2cc(N3CCN(C)CC3)ccc2NC(=O)c2cc(C#N)c[nH]2)CC1,Potency,[1],inactive
same,Potency,[2],inactive
same,Potency,[3],inactive
Clc1ccc(C2(c3ccc(-c4cn[nH]c4)cc3)CCNCC2)cc1,Potency,[1],inactive
same,Potency,[2],inactive
same,Potency,[3],inactive
CCC(=O)N1CCN(c2ccc(-n3c(=O)ccc4cnc5ccc(-c6cnc7ccccc7c6)cc5c43)cc2C(F)(F)F)CC1,Potency,[1],inactive
same,"activity change, negative = inhibition",[2],-9.09% [at 19.1 µM]
same,"activity change, negative = inhibition",[3],-4.81% [at 10.7 µM]
CCCCn1c(=O)n(Cc2ccccc2F)c(=O)c2[nH]c(Cc3ccc(NC(C)=O)cc3)nc21,Potency,[1],inactive
same,Potency,[2],inactive
same,Potency,[3],inactive
O=C(NC[C@H](O)CO)c1ccncc1Nc1ccc(I)cc1F,Potency,[1],inactive
Cc1ccc2c(c1)C(=O)[C@]1(O)CCN(c3ccccc3)C1=N2,Potency,[1],inactive
same,Potency,[8],inactive
same,Potency,[2],inactive
same,Potency,[5],inactive
Cc1cc(CS(=O)(=O)c2ccccc2)cc(OCc2ccc(CN3CCC[C@H]3CO)cc2)c1,Potency,[1],inactive
COc1ccc2c(c1)c(C1=C(c3c[nH]c4ccccc34)C(=O)NC1=O)cn2CCCN(C)C,Potency,[1],inactive
COc1ccc2c(c1)CC[C@H]1[C@@H]2CC[C@]2(C)[C@@H](NCCCCCCN3C(=O)C=CC3=O)CC[C@H]12,Potency,[1],inactive
NC(=O)c1nnn(Cc2cc(Cl)c(C(=O)c3ccc(Cl)cc3)c(Cl)c2)c1N,Potency,[1],inactive
COc1nc(C)cnc1NS(=O)(=O)c1cccnc1-c1ccc(-c2nnco2)cc1,Potency,[1],inactive
same,Potency,[2],inactive
same,Potency,[3],inactive
c1cc(OCCN2CCCCC2)cc(-c2n[nH]c3ccc(-c4ncn[nH]4)cc23)c1,Potency,[5],inactive
O=S(=O)(O)c1ccc2cc(N=Nc3cc(S(=O)(=O)O)c4cccnc4c3O)ccc2c1,Potency,[6],79.4 µM (active)
same,Potency,[7],0.562 µM (active)
CN(C)CC[C@H](CSc1ccccc1)Nc1ccc(S(=O)(=O)NC(=O)c2ccc(N3CCN(Cc4ccccc4-c4ccc(Cl)cc4)CC3)cc2)cc1[N+](=O)[O-],Potency,[7],0.708 µM (active)
